Source: PubChem (National Center for Advancing Translational Sciences (NCATS))
Only some compounds are listed: those with a hit (about 0.4% of all), similar ones and a draw of the others.
EPAC1 ag: agonists of human EPAC1; AID 720707; 360,000 compounds, 0.073% hits; O95398; Potency, µM (series often up to 154 µM), most hits filed as activators; EPAC1 agonist qHTS, biochemical assay; response scale: 100% = response to 6.5 mM cAMP; note: nearly all actives have a fitted effect of over 60% in size
Target sequence (O95398 whole entry, looked up): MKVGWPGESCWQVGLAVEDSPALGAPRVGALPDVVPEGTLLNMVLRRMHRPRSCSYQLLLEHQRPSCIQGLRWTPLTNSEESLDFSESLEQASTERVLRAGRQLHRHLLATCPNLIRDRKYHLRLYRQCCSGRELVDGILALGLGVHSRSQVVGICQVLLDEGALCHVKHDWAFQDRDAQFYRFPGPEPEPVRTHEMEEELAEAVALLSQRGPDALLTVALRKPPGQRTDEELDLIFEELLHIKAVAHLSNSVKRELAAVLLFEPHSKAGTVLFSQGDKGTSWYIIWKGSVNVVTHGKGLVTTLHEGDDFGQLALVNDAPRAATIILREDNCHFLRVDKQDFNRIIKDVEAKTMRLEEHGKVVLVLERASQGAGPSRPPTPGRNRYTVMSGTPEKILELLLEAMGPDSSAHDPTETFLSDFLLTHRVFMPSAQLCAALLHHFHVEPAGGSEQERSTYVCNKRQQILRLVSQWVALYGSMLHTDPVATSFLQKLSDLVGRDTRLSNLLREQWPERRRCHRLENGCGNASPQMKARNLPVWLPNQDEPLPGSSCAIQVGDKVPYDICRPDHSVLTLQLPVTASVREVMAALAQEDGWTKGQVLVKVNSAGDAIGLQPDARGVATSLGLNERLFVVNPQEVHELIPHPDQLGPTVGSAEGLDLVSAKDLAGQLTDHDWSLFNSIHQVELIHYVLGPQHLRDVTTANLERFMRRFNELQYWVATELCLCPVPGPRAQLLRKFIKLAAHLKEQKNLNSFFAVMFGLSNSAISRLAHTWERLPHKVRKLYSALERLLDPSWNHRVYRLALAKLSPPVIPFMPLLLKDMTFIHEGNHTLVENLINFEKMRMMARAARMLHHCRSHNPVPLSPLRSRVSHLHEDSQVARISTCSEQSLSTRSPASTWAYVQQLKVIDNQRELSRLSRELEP
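EPAC1 100 nM, Rap1B–BODIPY-GDP 250 nM, unlabeled GDP 50 uM; compound titration; 5 min RT; kinetic read ex480/em540 at 5-min intervals ×30 min; data normalized to 6.5 mM cAMP agonist control.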
ERG Ets-DNA blk: blocks human ERG Ets domain binding to DNA; P11308; fluorescence polarization, His-ERG Ets domain / labelled DNA; Potency, µM (titrated, usually from 76.9 µM), most hits filed as inhibitors; 370,000 compounds, 0.028% hits; active = well fitted inhibition curve with a large enough effect in the polarisation, with a control signal flat; inconclusive = small, poorly fitted or top-dose-only effect, or effect the other way, or a change in a side signal; inactive = no such curve, though single readings can be large or run the other way; the % refers to the polarisation;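 note: polarization taken with two DNA probes labelled with fluorescein and Texas red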
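His-tagged ERG Ets domain (1 uM in the protein solution; 300mM KCl, 50mM Tris-HCl, 1mM EDTA, 1mM DTT, pH 7.5) received compound, then a probe mix of 5 nM fluorescein-DNA and 100nM Texas-615-DNA. Fluorescence polarization was read for both dyes.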
RGS4 inh: inhibitors of human regulator of G protein signaling 4. AID 504845. 390,000 compounds, 0.039% hits. Potency, µM (titrated, usually from 114 µM), hits mostly inhibitors. P49798. Transcreener GDP fluorescence polarization, RGS4-accelerated GTP hydrolysis; note: nearly all actives have a fitted effect of over 75% in size
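MLSMR compounds (23 nl, pin-transferred) preincubated 10 min at room temperature with a 500nM (2x) first reagent, then RGS4 at 900nM (2x) plus Transcreener GDP mix added; fluorescence polarization (620/688 nm) read before and after 90 min at 30 °C.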
EPAC2 ag: EPAC2 (human) agonism | Q8WZA2 | EPAC2 activation, biochemical qHTS; response scale: 100% = 6.5 mM cAMP response | Potency, µM (doses to about 154 µM), most hits filed as activators | 360,000 compounds, 0.079% hits; note: nearly all actives have a fitted effect of over 50% in size
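qHTS, titration series. 100 nM EPAC2 / 250 nM Rap1B-BODIPY-GDP / 50 uM GDP; RT; ex 480/em 540 nm, 5-min reads to 30 min. Norm. to 6.5 mM cAMP = activation.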
EPAC1 antag: EPAC1 (human) antagonism. O95398. EPAC1 GEF assay, Rap1b-BODIPY-GDP exchange fluorescence. Potency, µM (doses to about 115 µM), usual class: inhibitors. 360,000 compounds, 0.14% hits; note: nearly all actives have a fitted effect of over 50% in size
EPAC2 antag: blocks human EPAC2 exchange factor; EPAC2 GEF exchange of Rap1B-BODIPY-GDP, fluorescence; AID 720708; Potency, µM (titrated, usually from 114 µM), most hits filed as inhibitors; 360,000 compounds, 0.18% hits; note: nearly all actives have a fitted effect of over 45% in size
A number is an active result; 0 = inactive; ? = inconclusive; - = no result shown; ! = a repeat was not active; [ ] = remark or other dose. Unless noted, calls come from the whole dose curve; as a rule, active = well fitted curve in the direction sought with a large enough effect; inconclusive = small, poorly fitted or top-dose-only effect, or another doubt; inactive = no such curve, though single readings can be large; an effect the other way counts as inactive or inconclusive.

SMILES | EPAC1 ag | ERG Ets-DNA blk | RGS4 inh | EPAC2 ag | EPAC1 antag | EPAC2 antag
C=CCN1C(=O)/C(=C/c2ccc(OCC(=O)O)cc2)S/C1=N/c1nccs1 | 0 | 0 | 0 | 0 | 0 | 50µM
CSc1nc(N)c2ncn([C@@H]3O[C@H](COP(=O)(O)OP(=O)(O)OP(=O)(O)O)[C@@H](O)[C@H]3O)c2n1 | - | - | 12µM! | - | - | -
O=C(O)c1ccc2c3c(cccc13)C(=O)N(c1ccccc1)C2=O | 0 | 0 | 0 | 0 | 0 | 0
CC(Sc1nccn1C)C(=O)Nc1ccccc1C#N (stereo not given) | - | 0 | 0 | - | - | -
CN(C)c1ccc(/C=C/C(=O)c2cccc(Br)c2)cc1 | 100µM | ? | 0 | 100µM | 0 | 0
CCOC(=O)C1=C(C)N=c2sc(=Cc3ccc(OCC(=O)O)cc3)c(=O)n2C1c1ccc(Cl)cc1 (stereo not given) | 0 | - | - | 0 | ? | 0
CC(=O)N1CCc2c(sc(NC(=O)CS(=O)(=O)c3ccc(F)cc3)c2C(N)=O)C1 | 126µM | 0 | 0 | 0 | 0 | 0
CSc1nc(N)c2ncn([C@@H]3O[C@H](COP(=O)(O)OP(=O)(O)O)C(O)[C@H]3O)c2n1 (stereo not given in full) | - | - | 0.53µM | - | - | -
O/C(=C\c1nc2ccccc2[nH]1)c1cccs1 | 0 | 0 | ? | 0 | 0 | 0
CCN(CC)C(=S)SCC(=O)c1ccccc1 | 0 | 0 | 0 | 0 | 0 | 0
Cc1ccccc1OCc1ccc(-c2nc(C#N)c(NCCCN(C)C)o2)o1 | - | 0 | 0 | - | - | -
COc1ccccc1N1CCN(C(=O)c2ccc(S(=O)(=O)N3CCCC3)cc2)CC1 | 0 | 0 | 0 | 7.9µM | 0 | 0
CCOC(=O)C1=C(C)N=c2s/c(=C\c3ccc(OCC(=O)O)cc3)c(=O)n2C1c1ccc(OC(C)C)cc1 (stereo not given) | 0 | 0 | 0 | 0 | 56µM | 0
C=CCN=c1scc(-c2ccco2)n1/N=C/c1ccc(O)c(O)c1O | 0 | 0 | ? | 0 | 56µM | 0
O=S(=O)(c1ccc2ncccc2c1)N1CCN(c2nc(-c3cccs3)nc3ccccc23)CC1 | - | - | 0 | - | - | -
CCCC[C@@H]1C[C@H]1[C@@H](NC(=O)c1ccco1)c1ccc(Cl)cc1 | 0 | 0 | 0 | 0 | 0 | 8.9µM
Cc1cccc(N2C(=O)c3cccc4c(N)ccc(c34)C2=O)c1 | 89µM | ? | 0 | 100µM | 0 | 0
O=[N+]([O-])c1ccc(Nc2ccccc2)c2nonc12 | 0 | 0 | 0 | 0 | 0 | 0
CCOc1ccc(N=C2SCCCN2C(=O)c2c(CC)noc2C)cc1 | 0 | 0 | 0 | 0 | 0 | 0
O=c1[nH]c2ccccc2nc1/C=C(\O)c1cccs1 | 100µM | 0 | 0 | ? | 0 | 0
Nc1ccc2c3c(cccc13)C(=O)N(c1ccccc1)C2=O | 100µM | 25µM | 0 | 100µM | 0 | 0
CCOC(=O)Nc1cc2c(c(N)n1)N=C(c1ccccc1)CN2 | 0 | 0 | 0 | 0 | 89µM | 0
Cc1cc(CSc2ccc(Cl)cc2)ccc1N | 0 | 0 | 0 | 0 | 0 | 16µM
CCOc1ccc(-n2c(C)cc(C(=O)CCl)c2C)cc1 | 0 | 0 | 0 | 0 | 0 | 8.9µM
CN1CCc2nc3sc(C(=O)C45CC6CC(CC(C6)C4)C5)c(N)c3cc2C1 | 0 | 0 | 0 | ? | 0 | 50µM
CN1CCN2c3ccccc3CC3(C(=O)OC(C)(C)OC3=O)C2C1 (stereo not given) | - | - | 0 | - | - | -
CC1CCC2=NN(C(=O)c3ccco3)C(O)(C(F)(F)F)C2C1 (stereo not given) | 0 | 0[15.4 µM] | 0 | 0 | 0 | 50µM
CSC1=NSC2=NC(=O)/C(=C/c3coc4ccc(O)cc4c3=O)C(=N)N12 | 79µM | 0 | ? | 100µM | 0 | 0
